Calls of active or inactive are those of the source. No rule for the calls is given here.
Each molecule was assayed on Aerobactin synthetase IucA (Klebsiella pneumoniae, hypervirulent) (assay: IucA enzyme inhibition, biochemical, LOPAC library, absorbance readout (AID 1346212;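 also: 100% = no compound wells and 0% = no enzyme wells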)). Conditions: IucA enzyme assay, absorbance (OD) readout; stronger effect = lower value;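 tested at 8 µM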.

Compound | remaining activity
Cc1[nH]c(=O)c(C#N)cc1-c1ccc2nccn2c1 | 112% (inactive)
OC1(c2ccc(Cl)cc2)CCN(Cc2c[nH]c3ccccc23)CC1 | 112% (inactive)
Cc1ccc(O)c(N=Nc2ccccc2)n1 | 82.6% (inactive)
C[C@]12C=CC(=O)C=C1CC[C@@H]1C2=CC[C@]2(C)[C@@H](C(=O)CN3CCN(c4cc(N5CCCC5)nc(N5CCCC5)n4)CC3)CC[C@@H]12 | 102% (inactive)
N[C@H](CO)C(=O)O | 106% (inactive)
C[C@@H]1C(=O)NC2=Nc3cccc(Cl)c3CN21 | 121% (inactive)
N#C/C(=C\c1ccc(O)c(O)c1)C(=O)NCc1ccccc1 | 101% (inactive)
CCN1CCc2nc(N)oc2CC1 | 119% (inactive)
CCCCCCCCCCCCCCSCC(=O)O | 105% (inactive)
Cc1cccc(C)c1OCC(N)C(C)C (stereo not given) | 97.7% (inactive)
C#C[C@]1(O)CC[C@H]2[C@@H]3CCC4=Cc5nc6nc7ccccc7n6cc5C[C@]4(C)[C@H]3CC[C@@]21C | 123% (inactive)
O=C(O)c1ccccc1Nc1cccc(OCc2ccc3ccccc3n2)c1 | 125% (inactive)
O=c1cc(N2CCOCC2)oc2c(-c3ccccc3)cccc12 | 110% (inactive)
CNC(=O)[C@H]1O[C@@H](n2cnc3c(NCc4cccc(I)c4)ncnc32)[C@H](O)[C@@H]1O | 114% (inactive)
CSC(N)=NCCC[C@H](N)C(=O)O | 123% (inactive)
C[C@@](Cc1ccc(O)c(O)c1)(NN)C(=O)O | 81.8% (inactive)
Cn1cnc2c(NCc3ccccc3)nc(NCCO)nc21 | 119% (inactive)
C[C@]12C=CC(=O)C=C1CC[C@H]1[C@@H]3C[C@@H](O)[C@](O)(C(=O)CO)[C@@]3(C)C[C@H](O)[C@@]12F | 110% (inactive)
O=C(O)[C@@H]1C[C@H](C(=O)O)N1 | 109% (inactive)
COCCCC/C(=N\OCCN)c1ccc(C(F)(F)F)cc1 | 100% (inactive)

Compound | remaining activity
N#Cc1c(-c2ccccc2)no[n+]1[O-] | 125% (inactive)
COc1cccc(OC)c1OCCNCC1CSc2ccccc2O1 (stereo not given) | 114% (inactive)
OC[C@H]1O[C@H]([S-])[C@H](O)[C@@H](O)[C@@H]1O.[Au+] | 66.7% (active)
CN1CCN(CC/C=C2/c3ccccc3Sc3ccc(S(=O)(=O)N(C)C)cc32)CC1 | 99.4% (inactive)
CCN1/C(=C/C(C)=O)Sc2ccc(OC)cc21 | 123% (inactive)
CCCCCC(O)CCCC(=O)O (stereo not given) | 101% (inactive)
CC(=O)O[C@H]1Cc2ccccc2N(C(N)=O)c2ccccc21 | 85% (inactive)
Cc1ccccc1N1CCN(S(=O)(=O)C[C@@]23CC[C@H](CC2NC(=O)[C@H](N)CCS(C)(=O)=O)C3(C)C)CC1 (stereo not given in full) | 121% (inactive)
COc1ccc(Cl)cc1NC(=O)Nc1cc(C)nc2ccccc12 | 95% (inactive)
Nn1nnc2ccccc21 | 115% (inactive)
CCN1C(=O)C=CC1=O | 102% (inactive)
NC(N)=NC(=O)Cc1c(Cl)cccc1Cl | 119% (inactive)
CNCCc1cnc(CCC(c2ccccc2)c2ccccc2)[nH]1 | 110% (inactive)
CC[C@@H]1Cc2cc(O)ccc2C2=C1c1ccc(O)cc1C[C@H]2CC | 89.7% (inactive)
NCC(O)(CS(=O)(=O)O)c1ccc(Cl)cc1 (stereo not given) | 103% (inactive)
CCN(CC)CC#CCOC(=O)C(O)(c1ccccc1)C1CCCCC1 (stereo not given) | 118% (inactive)
N=C(N)SCCc1cccc(CCSC(=N)N)c1 | 110% (inactive)
O=C(Cc1ccc(Cl)c(Cl)c1)OCCN1CCCC1 | 117% (inactive)
Cc1cccc(C#Cc2ccccc2)n1 | 123% (inactive)
C=C(C)C1CC=C(C(=O)O)CC1 (stereo not given) | 82.4% (inactive)

Source: PubChem BioAssay
